Nrf2 activator: qHTS of Nrf2 Activators; AREc32 ARE-luciferase reporter (MCF7-derived line), luminescence, 24 h; Potency, µM (titrated, usually from 46.1 µM), without a hit: at the top dose activation, most hits filed as activators; 410,000 compounds, 0.31% hits; AID 624171, 2012; also: potency is read from the fitted curve at half-maximal effect; % of control where 0% means no effect; nearly all actives have a fitted effect of over 65% in size
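Nrf2 activation is followed as ARE-luciferase induction in the AREc32 line after one day of compound treatment; luminescence is read with Steady-Glo.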
A549 tox-1: Nrf2 qHTS screen for inhibitors: counterscreen for cytotoxicity | 390,000 compounds, 0.16% hits | Potency, µM (doses to about 46 µM), inactives show top-dose activity change, negative = cytotoxicity, actives largely listed as inhibitors | A549 ARE-Fluc cells, CellTiter-Fluor viability, 18-24 h | AID 504648, 2011; also: potency is read from the fitted curve at half-maximal effect; % is scaled to controls: 0 for no effect and ±100 for the full control effect
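A549 ARE-Fluc cells in 5% FBS OPTI-MEM, 5000 cells/well, rested 2 h then exposed to compounds in concentration-response for 18-24 h at 37 °C. Viability by CellTiter-Fluor fluorescence (Ex 405/Em 525) after 30 min; luciferase luminescence (BugLite, 15 min, RT) read afterwards.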
miR-21 act: qHTS Assay for Modulators of miRNAs and/orActivators of miR-21. HeLa miR-21 FLuc reporter, luciferase, 48 h. Potency, µM (top dose mostly 38.3 µM), without a hit: at the highest dose activity change, positive = activation, most hits filed as activators. 340,000 tested, under 10 active;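 also: % of control where 0% means no effect; miR-21 action dims this reporter so a rising signal means less miR-21 action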
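HeLa miR-21-FLuc reporter line, endogenous miR-21; 2000 cells/well in DMEM/10% FBS; compound titration up to ~40uM final, 48 h, 37 degree Celsius; luciferase detection reagent, 15 min lysis, CCD luminescence.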
B2AR arrestin: qHTS assay of beta-arrestin-biased ligands of beta2-adrenergic receptor; Beta-2 adrenergic receptor (Homo sapiens), P07550; beta-arrestin recruitment to beta2AR, cell-based reporter; Potency, µM (doses to about 46.1 µM), without a hit: top-dose activation, actives largely listed as activators; 330,000 compounds, 0.02% hits; AID 492947, 2010;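 also: potency is read from the fitted curve at half-maximal effect; 0% = DMSO controls and full agonism = EC100 isoproterenol or metaproterenol; nearly all actives have a fitted effect of over 65% in size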
Nrf2 block: Nrf2 qHTS screen for inhibitors | Potency, µM (doses to about 46 µM), for the others: top-dose activity change, negative = inhibition, hits mostly inhibitors | A549 ARE-Fluc reporter, luciferase luminescence, 18-24 h | 360,000 compounds, 2.1% hits; also: potency is read from the fitted curve at half-maximal effect; % is scaled to controls: 0 for no effect and ±100 for the full control effect; nearly all actives have a fitted effect of over 60% in size
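A549 ARE_Fluc cells (5000/well, 5% FBS OPTI-MEM) pre-incubated 2 h, then treated with compounds 18-24 h at 37C/5% CO2 in concentration-response. CellTiter-Fluor viability read first; BugLite luciferase luminescence after 15 min at room temperature gives Nrf2 activity.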
FLuc enzyme inh: Nrf2 qHTS screen for inhibitors: Purified Fluc Biochemical Counterscreen for Hit Validation; purified firefly luciferase, luminescence inhibition; 1,400 compounds, 4% hits; shares compounds with Nrf2 block; Potency, µM (titrated, usually from 57.5 µM), for inactives: at the top dose activity change, negative = inhibition, most hits filed as inhibitors; also: potency is read from the fitted curve at half-maximal effect; % is scaled to controls: 0 for no effect and ±100 for the full control effect; nearly all actives have a fitted effect of over 65% in size
Target sequence (P08659 whole entry, looked up): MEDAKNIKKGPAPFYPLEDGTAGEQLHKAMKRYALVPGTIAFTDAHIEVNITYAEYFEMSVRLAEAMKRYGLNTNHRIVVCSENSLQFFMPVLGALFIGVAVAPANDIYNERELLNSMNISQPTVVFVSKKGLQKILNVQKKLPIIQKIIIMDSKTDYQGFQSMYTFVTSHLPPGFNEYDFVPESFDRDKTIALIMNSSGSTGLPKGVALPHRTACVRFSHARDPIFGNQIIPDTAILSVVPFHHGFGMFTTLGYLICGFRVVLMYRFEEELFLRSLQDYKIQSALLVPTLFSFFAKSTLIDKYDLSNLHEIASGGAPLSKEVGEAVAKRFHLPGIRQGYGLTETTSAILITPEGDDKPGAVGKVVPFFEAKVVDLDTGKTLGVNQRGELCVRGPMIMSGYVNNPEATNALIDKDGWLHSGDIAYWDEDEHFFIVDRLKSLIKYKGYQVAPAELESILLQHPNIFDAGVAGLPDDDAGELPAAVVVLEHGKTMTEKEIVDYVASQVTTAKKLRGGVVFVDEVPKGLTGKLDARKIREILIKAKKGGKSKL
A549 tox-2: Nrf2 qHTS screen for inhibitors: A549 ARE-Fluc Cytotoxicity Counterscreen for Hit Validation; shares compounds with Nrf2 block; A549 ARE-Fluc cells, cytotoxicity counterscreen; Potency, µM (top dose mostly 46.1 µM), inactives show at the top dose activity change, negative = cytotoxicity, most hits filed as inhibitors; 1,400 compounds, 2% hits; AID 720523, 2013;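 also: potency is read from the fitted curve at half-maximal effect; cells exposed to compounds for 18 to 24 hours; % is scaled to controls: 0 for no effect and ±100 for the full control effect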
ARE-Fluc inh: Nrf2 qHTS screen for inhibitors: Nrf2 A549 ARE-Fluc Confirmation Assay for Hit Validation; 1,400 compounds, 74% hits; shares compounds with Nrf2 block; A549 ARE-firefly luciferase reporter, luminescence; Potency, µM (highest dose often 46.1 µM), for inactives: top-dose activity change, negative = inhibition, hits mostly inhibitors; also: potency is read from the fitted curve at half-maximal effect; % is scaled to controls: 0 for no effect and ±100 for the full control effect; nearly all actives have a fitted effect of over 65% in size
* = called active by the depositor; ? = inconclusive; · = not tested or not shown. Shown are actives, neighbours in structure and some others; about 2.2% of the full set was active somewhere. Calls follow the shape of the dose curve; as a rule, active = well fitted curve in the direction sought with a large enough effect; inconclusive = small, poorly fitted or top-dose-only effect, or another doubt; inactive = no such curve, though single readings can be large; an effect the other way counts as inactive or inconclusive.

SMILES | Nrf2 activator | A549 tox-1 | miR-21 act | B2AR arrestin | Nrf2 block | FLuc enzyme inh | A549 tox-2 | ARE-Fluc inh
CC12CC[C@H]3[C@@H](CCC4(O)C[C@H](O)CCC34/C=N/NC(=O)c3ccccc3[N+](=O)[O-])C1(O)CCC2C1=CC(=O)OC1 (some centres undefined) | 0% | ? | ? | -2% | 4.6µM* | 0% | ? | 7.3µM*
CC12CCC(O)CC1CCC1C2CCC2(C)C(C3=CC(=O)OC3)CCC12O (centres undefined) | -1% | ? | · | · | 0.41µM* | 1% | ? | 0.26µM*
Cc1ccc(C)c(S(=O)(=O)c2nnn3c2nc(N2CCN(C)CC2)c2sccc23)c1 | 7% | 2% | ? | · | -7% | · | · | ·
CC1CCC/C=C/C2CC(O)CC2C(O)/C=C/C(=O)O1 (centres undefined) | 0% | ? | ? | 0% | 0.26µM* | 3% | ? | ·
C[C@H]1[C@@H](OS(=O)(=O)O)C[C@@H]2C[C@H]([C@@H](O)c3cc(=O)[nH]c(=O)[nH]3)NC3=NC[C@H]1N32 | -3% | -29% | · | · | 0.65µM* | 2% | · | 0.23µM*
C[C@]12CC[C@H](O)C[C@H]1CCC1C2CC[C@]2(C)[C@@H](c3ccc(=O)oc3)C[C@H]3O[C@]132 (some centres undefined) | · | · | · | · | · | -2% | ? | 1.5µM*
C[C@H]1CCC/C=C/C2C[C@H](O)CC2[C@H](O)/C=C/C(=O)O1 (some centres undefined) | 4% | ? | ? | 0% | 0.15µM* | 0% | ? | ·
CC12CC[C@H]3[C@@H](CCC4(O)C[C@H](O)CCC34/C=N/NC(=O)Cc3ccccc3)C1(O)CCC2C1=CC(=O)OC1 (some centres undefined) | -1% | -25% | ? | -1% | ? | · | · | ·
COc1cc2cc(C(=O)N3CC(COS(C)(=O)=O)c4ccc(O)cc43)[nH]c2c(OC)c1OC (centres undefined) | -2% | ? | · | · | 0.058µM* | -19% | ? | ?
O=C(NCc1ccc(Cl)cc1)C1CCCN(C(=O)c2cnn(-c3ccc(F)cc3)c2-n2cccc2)C1 (centres undefined) | 1% | -11% | 16% | · | ? | · | · | ·
COC(=O)C1=C(c2cccc(OCc3ccccc3)c2)C[C@@H]2CC[C@H]1N2C(=O)NCc1ccccc1 | 4% | -8% | · | 3% | ? | · | · | ·
COc1ccc(Nc2c(-c3cc(Br)ccc3O)nc3ncccn23)cc1OC | 11% | -18% | 1% | · | ? | · | · | ·
CC1Oc2cc3c(-c4c(O)cc(O)c5c(O)c6c(cc45)OC(C)C(C)C6=O)c(O)cc(O)c3c(O)c2C(=O)C1C (centres undefined) | 0% | ? | ? | 0% | 4.6µM* | 1% | -17% | 9.2µM*
CN(C)c1c([N+](=O)[O-])cc(N2C(=O)C=CC2=O)cc1[N+](=O)[O-] | -1% | ? | · | · | ? | · | · | ·
C[C@]12CC[C@H](O)C[C@H]1CC[C@@H]1[C@@H]2CC[C@]2(C)[C@@H](C3=CC(=O)OC3)CC[C@]12O | -2% | ? | · | 0% | 0.26µM* | 3% | ? | 0.21µM*
CC(=O)OC1CC(OC2C(O)CC(OC3C(O)CC(OC4CCC5(C)C(CCC6C5CC(O)C5(C)C(C7=CC(=O)OC7)CCC65O)C4)OC3C)OC2C)OC(C)C1OC1OC(CO)C(O)C(O)C1O (centres undefined) | -3% | ? | · | · | 0.13µM* | 1% | ? | 0.16µM*
O=[N+]([O-])c1ccc(N(CCO)CCO)c2c1no[n+]2[O-] | -6% | · | · | · | · | · | · | ·
C[n+]1c2cc(N)ccc2cc2ccc(N)cc21 | -2% | ? | · | · | 1.5µM* | -13% | 86% | 1.6µM*
C[C@H]1O[C@@H](O[C@H]2[C@@H](O)C[C@@H](O[C@H]3[C@@H](O)C[C@H](O[C@H]4CC[C@@]5(C)[C@H](CC[C@@H]6[C@@H]5CC[C@]5(C)[C@@H](C7=CC(=O)OC7)CC[C@]65O)C4)O[C@@H]3C)O[C@@H]2C)C[C@H](O)[C@@H]1O | · | · | · | · | · | 1% | ? | 0.021µM*
CC12CCC(O)CC1CCC1C2CCC2(C)C(C3=CC(=O)OC3)C(O)CC12O (centres undefined) | -1% | ? | · | · | 1.8µM* | 1% | ? | ·
COc1ccc(CCNC(=O)c2ccc3c(c2)CCN3S(=O)(=O)c2ccc(C)cc2)cc1OC | 4% | -3% | 19% | · | ? | · | · | ·
COc1ccc(NC(=O)CN2C(=O)CN=C(c3ccccc3)c3ccccc32)c(OC)c1 | 1% | 6% | -1% | · | · | · | · | ·
C#CC1(O)CCC2C3CCC4=C/C(=N/OCC(=O)NCC(=O)NC(C(=O)O)C(C)C)CC[C@]4(C)C3CC[C@@]21C (some centres undefined) | 2% | 3% | -23% | 0% | 2.1µM* | 1% | -6% | 6.5µM*
CCCc1cc(N2CCN(c3cccc(C)c3C)CC2)n2cnnc2n1 | 1% | -1% | ? | · | ? | · | · | ·
Cc1cc2ccccc2n1-c1ccc(C(=O)N2CCC(C(=O)NCc3ccc(Cl)cc3)CC2)s1 | 0% | -15% | ? | · | 7.3µM* | -1% | -20% | 8.2µM*
C[C@]12CC[C@H](O)C[C@H]1CC[C@@H]1[C@@H]2C[C@@H](O)[C@]2(C)[C@@H](C3=CC(=O)OC3)CC[C@]12O | -3% | ? | · | 0% | 0.46µM* | 0% | ? | 0.46µM*
C#C[C@@]1(O)CCC2C3CCC4=C/C(=N/OCC(=O)NC(C(=O)O)C(C)O)CC[C@]4(C)C3CC[C@@]21C (some centres undefined) | 0% | 0% | -3% | 1% | -7% | · | · | ·
